Assay outcomes (PubChem BioAssay)
BL2 CD40 inh = CD40 pathway inhibition in BL2 cells | 83,000 compounds, 0.94% hits | inhibition, % at 10 µM | AID 1053188 | BL2 NF-kB luciferase reporter, CD40L-induced, 4 h;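 active means mean inhibition of at least 50% with a set share of replicates also reaching that level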;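 further: 0% = neutral control wells and 100% = IKK inhibitor VII at 50 µM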
Active calls of the source: *; ! = not active in a repeat; [ ] = dose if it differs, or a comment. Only a selection was taken, and hits are over-represented in it overall.

What do the screens show for `N#Cc1c(-c2ccco2)cc(-c2cccnc2)nc1N`?
BL2 CD40 inh: 1.5

How did CNC[C@@H]1OCCCC[C@@H](C)Oc2ccc(NS(=O)(=O)c3ccc(F)cc3)cc2C(=O)N([C@@H](C)CO)C[C@H]1C do in these assays?
BL2 CD40 inh: -7.7[25 µM]

Results for COc1ccccc1S(=O)(=O)N1[C@@H]2CNC[C@H]1C2c1ccc(/C=C/c2ccccc2)cc1 (some centres undefined) ?
BL2 CD40 inh: 14.0[25 µM]

How did CN(C)c1ccc(NC(=O)c2cnsn2)cc1 do in these assays?
BL2 CD40 inh: 65.4*

How did CN1c2ccc(-c3ccccc3F)cc2[C@H]2[C@H](CCN2C(=O)c2ccccn2)[C@@H]1CO do in these assays?
BL2 CD40 inh: -38.2[25 µM]

What do the screens show for `CCS(=O)(=O)N1CC2(CN(C)[C@H](CO)c3c2c2ccc(OC)cc2n3C)C1`?
BL2 CD40 inh: -3.3[25 µM]

How did CNC(=O)OCc1nc(SSC(C)(C)C)n(C)c1COC(=O)NC do in these assays?
BL2 CD40 inh: 96.1*

How did CC(=O)Nc1nc2nc(-c3ccccc3)cc(-c3ccccc3)n2n1 do in these assays?
BL2 CD40 inh: 30.0*

How did CN(C)C(=O)c1cccc(-c2ccc3c(c2)[C@@H]2[C@@H](CCN2C(=O)c2ccccc2)[C@H](CO)N3C)c1 do in these assays?
BL2 CD40 inh: -2.2[25 µM]

What do the screens show for `CN(C)S(=O)(=O)c1cccc(-c2cn3ccccc3n2)c1`?
BL2 CD40 inh: -27.8

How did N#C[C@H]1[C@H](c2ccc(C#CC3CCCC3)cc2)[C@@H](CO)N1C(=O)Nc1ccc(F)cc1 do in these assays?
BL2 CD40 inh: 29.5

How did O=C1c2ccccc2-c2c1cccc2C(=O)N1CCOCC1 do in these assays?
BL2 CD40 inh: 11.4

What do the screens show for `Cn1cccc1C(=O)OCC(=O)NCc1ccc2c(c1)OCO2`?
BL2 CD40 inh: -16.8

Results for C[C@H]1CN([C@@H](C)CO)C(=O)c2c(c3ccccc3n2C)-c2ccccc2CO[C@H]1CN(C)Cc1ccccc1C(F)(F)F ?
BL2 CD40 inh: 7.7[25 µM]

What do the screens show for `N#C[C@@H]1[C@@H](c2ccccc2C2=CCCC2)[C@H](CO)N1C(=O)C1CCC1`?
BL2 CD40 inh: 9.1[25 µM]

Results for COCc1nnc(NC(=O)C2CC(=O)N(c3ccc(C)c(Cl)c3)C2)s1 (centres undefined) ?
BL2 CD40 inh: 0.9

Results for COC(=O)[C@H](C)NC(=O)Nc1ccc(S(N)(=O)=O)cc1 ?
BL2 CD40 inh: 13.7

How did O=c1onc(-c2ccccc2)c2ccccc12 do in these assays?
BL2 CD40 inh: -11.6

How did Cc1cccc(OCC(=O)OC(C)C(=O)Nc2ccc(Cl)cn2)c1 (centres undefined) do in these assays?
BL2 CD40 inh: 7.7

Results for C[C@@H]1CN([C@H](C)CO)C(=O)CCCn2cc(nn2)CO[C@@H]1CN(C)C(=O)Nc1cccc(C(F)(F)F)c1 ?
BL2 CD40 inh: 12.4[25 µM]

Results for CS(=O)c1ccccc1O (centres undefined) ?
BL2 CD40 inh: 11.5

Results for N#C[C@H]1[C@@H](c2ccc(C#Cc3ccc(F)cc3)cc2)[C@H](CO)N1C(=O)C1CCCC1 ?
BL2 CD40 inh: 14.6

What do the screens show for `O=C(c1cccc(F)c1)N1CC2(C1)[C@@H](c1ccccc1)[C@@H](CO)N2Cc1ccccn1`?
BL2 CD40 inh: 12.3[25 µM]

How did CC(=O)N/C(N)=N/c1nc(=O)c2ccccc2s1 do in these assays?
BL2 CD40 inh: -97.3

What do the screens show for `Cc1ccnc(Nc2nc3ccccc3o2)n1`?
BL2 CD40 inh: 67.8*

What do the screens show for `O=C(CC(F)(F)F)N1C[C@H]2[C@@H](c3ccccc31)[C@@H](CO)N2C(=O)Cc1ccccc1`?
BL2 CD40 inh: 13.9[25 µM]

What do the screens show for `CCC(=O)N1C[C@H]2[C@@H](c3ccccc31)[C@@H](CO)N2Cc1ccccc1Cl`?
BL2 CD40 inh: 4.5[25 µM]

Results for CC(C)NC(=O)N(C)C[C@H]1Oc2ccccc2CC(=O)N(C)C[C@@H]1C ?
BL2 CD40 inh: 10.7

Results for CC(=O)Nc1ccc(Sc2ccc([N+](=O)[O-])o2)cc1 ?
BL2 CD40 inh: 86.3*

How did CCS(=O)(=O)N1CCCCN2[C@H](CO)[C@H](c3ccc(-c4ccc(C#N)cc4)cc3)[C@H]2C1 do in these assays?
BL2 CD40 inh: -0.3[25 µM]

What do the screens show for `C[C@@H]1CN([C@H](C)CO)C(=O)CCCn2cc(nn2)CO[C@@H]1CN(C)Cc1ccc(C(=O)Nc2ccccc2N)cc1`?
BL2 CD40 inh: -14.4[25 µM]

How did C[C@H](CO)N1C[C@H](C)[C@@H](CN(C)C(=O)Nc2cccc(F)c2)OCc2ccccc2-c2c(n(C)c3ccccc23)C1=O do in these assays?
BL2 CD40 inh: 3.4

How did Nc1c(C(=O)N2CCOCC2)sc2nc3c(cc12)CCC3 do in these assays?
BL2 CD40 inh: -50.9

How did O=C1C=CC(=O)C2=C1C1c3ccccc3C2c2ccccc21 do in these assays?
BL2 CD40 inh: 58.8*[25 µM]

How did N#C[C@H]1[C@H](c2ccc(C#Cc3cccc(F)c3)cc2)[C@@H](CO)N1C(=O)C1CCCC1 do in these assays?
BL2 CD40 inh: 41.9

How did Cc1cccc(-c2ccc([C@H]3[C@@H](CO)N4C(=O)CN(C(=O)c5ccc6c(c5)OCO6)C[C@@H]34)cc2)c1 do in these assays?
BL2 CD40 inh: 3.9[25 µM]

What do the screens show for `CCOC(=O)COc1ccc2c(=O)c(-c3ccccc3)coc2c1`?
BL2 CD40 inh: -13.4

How did COC(=O)C1CC(=O)N(Cc2ccccc2)C1 (centres undefined) do in these assays?
BL2 CD40 inh: 3.2

Results for NNC(=O)c1cccc(COc2cccc(Br)c2)c1 ?
BL2 CD40 inh: -57.2

What do the screens show for `CCCNC(=O)N(C)C[C@@H]1Oc2cc(C#C[C@H](C)O)ccc2S(=O)(=O)N([C@@H](C)CO)C[C@@H]1C`?
BL2 CD40 inh: -8.8[25 µM]

What do the screens show for `Cc1nnc(NC(=O)c2ccc(-c3ccc(Cl)cc3)o2)s1`?
BL2 CD40 inh: 2.0

How did O=C(CNCCO)N1N=C(c2cccs2)CC1c1cccs1 (centres undefined) do in these assays?
BL2 CD40 inh: 30.5*

What do the screens show for `COc1ccc2nc(C)[nH]c(=O)c2c1`?
BL2 CD40 inh: 2.6

Results for CCc1cccc2sc(N(CCCN3CCOCC3)C(=O)CS(=O)(=O)c3ccccc3)nc12 ?
BL2 CD40 inh: -1.0

Results for c1cc2c(cc1C1CCCCC1)c1c3n2CCNC3CCC1 (centres undefined) ?
BL2 CD40 inh: 11.2[25 µM]

What do the screens show for `Cc1ccccc1S(=O)(=O)N1[C@@H]2CNC[C@H]1C2c1ccc(/C=C/c2ccccc2)cc1` (some centres undefined)?
BL2 CD40 inh: 51.4*!

What do the screens show for `C[C@H]1CN([C@@H](C)CO)C(=O)c2c(c3ccccc3n2C)-c2ccccc2CO[C@H]1CN(C)Cc1ccc(C(F)(F)F)cc1`?
BL2 CD40 inh: 4.5

How did Cc1[nH]c2ccccc2c1C(c1ccncc1)N1CCC(C)CC1 (centres undefined) do in these assays?
BL2 CD40 inh: 16.2

What do the screens show for `CC(=O)Nc1ccc2c(c1)CC(=O)N(C)C[C@@H](C)[C@@H](CN(C)C(=O)NC(C)C)O2`?
BL2 CD40 inh: 4.9

How did COc1c(C)c2c(c(O)c1C/C=C(/C)CCC(=O)O)C(=O)OC2 do in these assays?
BL2 CD40 inh: -8.9[25 µM]

Results for O=C(Nc1ccc(N2CCOCC2)cc1)c1cn2ccccc2n1 ?
BL2 CD40 inh: 57.1*
